Assay [1] relates to Plasmodium falciparum Sir2 (PF13_0152, Sir2A). The assay is described as follows: Plasmodium falciparum Sir2A binding compounds – biochemical, small-molecule microarray, 635 nm fluorescence, primary screen (AID 1098).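 Note: score merges spot fluorescence intensity with its signal-to-noise ratio.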 As to conditions: fluorescence 635 nm, higher = more signal.
Assay [2] can be described thus: probe aDKK1 binding to arrayed compounds – biochemical, biotinylated probe, 635/667 nm fluorescence, primary screen (AID 1099).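 Note: score merges 667nm spot fluorescence with signal to noise across triplicate slides.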 The note with it: small-molecule microarray, higher = more signal.
The nature of assay [3]: probe aCHRDL2 binding to arrayed compounds – biochemical, biotinylated probe, 635/667 nm fluorescence, primary screen (AID 1100). The note with it: small-molecule microarray, higher = more signal.
Assay [4] can be described thus: change in splice reporter luminescence, either direction, cell-based, HEK293, spliceosome inhibition project, primary screen (AID 1101).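 Note: HEK293 cells carrying a splicing-competent luciferase reporter gene; test concentration not given here.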 The note with it: HEK293 splicing luciferase reporter, 24 h, higher = more signal, called active from +8 up or from −8 down. (A reporter such as luciferase makes a cellular process visible.)
For assay [5], the target named is Fibroblast growth factor 10 (Homo sapiens) (UniProt O15520). The assay is described as follows: compounds binding fibroblast growth factor 10 – biochemical, small-molecule microarray, 635 nm fluorescence, primary screen (AID 1102). As to conditions: FGF10 binding, fluorescence 635 nm, higher = more signal.
Sequence of Fibroblast growth factor 10 (Homo sapiens) (O15520 whole entry, looked up): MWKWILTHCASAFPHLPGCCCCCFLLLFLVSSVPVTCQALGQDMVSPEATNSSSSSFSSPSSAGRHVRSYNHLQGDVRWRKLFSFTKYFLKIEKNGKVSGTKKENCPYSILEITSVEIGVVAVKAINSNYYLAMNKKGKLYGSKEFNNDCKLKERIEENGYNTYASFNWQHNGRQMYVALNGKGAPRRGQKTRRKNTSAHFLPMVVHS
The subject of assay [6] is glycogen synthase kinase-3 (GSK3A per assay name; protocol says GSK3B). The assay is described as follows: compounds binding glycogen synthase kinase-3 – biochemical, small-molecule microarray, 635 nm fluorescence, GSK3A, primary screen (AID 1103). Note: the record names both GSK3A and GSK3B. As to conditions: fluorescence 635 nm, higher = more signal.
Assay [7] addresses Epidermal growth factor receptor (Homo sapiens) (UniProt P00533). The assay is described as follows: compounds binding epidermal growth factor receptor – biochemical, small-molecule microarray, 635 nm fluorescence, primary screen (AID 1104).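 Note: score merges 667 nm emission intensity with spot signal to noise over triplicate slides.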 As to conditions: EGFR binding, higher = more signal.
The target in assay [8] is Follistatin-related protein 3 (Homo sapiens) (UniProt O95633). As to the kind of experiment: compounds binding follistatin-related protein 3 – biochemical, small-molecule microarray, 635 nm fluorescence, primary screen (AID 1105).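 Note: score merges emission near 667 nm and signal to noise per printed spot across three slides.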 As to conditions: FSTL3 binding, higher = more signal.
Sequence of Follistatin-related protein 3 (Homo sapiens) (O95633 whole entry, looked up): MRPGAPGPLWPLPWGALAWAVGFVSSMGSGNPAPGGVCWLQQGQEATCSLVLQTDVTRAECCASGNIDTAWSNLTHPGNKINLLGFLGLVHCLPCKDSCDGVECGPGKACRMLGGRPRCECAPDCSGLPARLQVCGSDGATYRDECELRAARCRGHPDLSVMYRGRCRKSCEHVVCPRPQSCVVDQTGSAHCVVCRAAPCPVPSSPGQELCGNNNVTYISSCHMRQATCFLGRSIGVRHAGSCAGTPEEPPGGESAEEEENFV
Assay [9] addresses Dickkopf-related protein 1 (Homo sapiens) (UniProt O94907). As to the kind of experiment: small molecules binding DKK1 protein – biochemical, small-molecule microarray, 635 nm fluorescence scan, primary screen (AID 1106).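 Note: score merges emission near 667 nm with signal to noise over three replicate slides.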 The note with it: higher = more signal.
Assay [10] relates to Inhibin beta A chain (activin A). The assay is described as follows: small molecules binding activin A – biochemical, small-molecule microarray, 635 nm fluorescence scan, primary screen (AID 1107).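 Note: mouse activin A protein probed at 4.33 µg/mL on printed slides; score merges bound-protein fluorescence near 667 nm with spot signal-to-noise.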 The note with it: INHBA, higher = more signal.
Assay [11] relates to Human papillomavirus type 1a protein E7 (residues 44-93). The assay is described as follows: small molecules binding HPV E7 44-93 – biochemical, small-molecule microarray, residues 44-93, 635 nm fluorescence, primary screen (AID 1108).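 Note: E7 fragment applied at 1 µg/mL in TBST for 1 h at 4 C; score combines spot fluorescence with its signal to noise ratio.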 As to conditions: fluorescence 635 nm, higher = more signal.
The nature of assay [12]: hepatitis C replication reporter changes, two-sided – Huh7 cells, luciferase reporter, HCV replication inhibitor project, primary screen (AID 1109).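 Note: huh7 hepatoma cells harbouring a luciferase neomycin HCV replicon reporter; luciferase luminescence as measure of HCV replicon replication; test concentration not given here.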 As to conditions: Huh7 HCV replicon luciferase reporter, 48 h; higher = more signal.
For assay [13], the target named is Left-right determination factor 2 (Homo sapiens) (UniProt O00292). The assay is described as follows: small molecules binding LEFTY2 protein – biochemical, small-molecule microarray, 635 nm fluorescence scan, primary screen (AID 1110). The note with it: higher = more signal.
Sequence of Left-right determination factor 2 (Homo sapiens) (O00292 whole entry, looked up): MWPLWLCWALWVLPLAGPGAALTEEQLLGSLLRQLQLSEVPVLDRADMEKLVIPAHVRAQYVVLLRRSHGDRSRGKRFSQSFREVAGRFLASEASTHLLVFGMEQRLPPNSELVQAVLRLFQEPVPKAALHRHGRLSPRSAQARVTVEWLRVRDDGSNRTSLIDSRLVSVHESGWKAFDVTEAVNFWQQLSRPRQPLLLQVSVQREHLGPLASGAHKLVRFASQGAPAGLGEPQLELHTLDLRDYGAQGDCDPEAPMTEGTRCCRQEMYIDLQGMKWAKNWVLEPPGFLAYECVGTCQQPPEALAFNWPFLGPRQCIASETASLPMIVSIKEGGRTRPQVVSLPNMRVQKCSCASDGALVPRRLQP
The target in assay [14] is Calmodulin-1 (Homo sapiens) (UniProt P0DP23). As to the kind of experiment: small molecules binding calmodulin-1 with EGTA – biochemical, small-molecule microarray, Cy5-labelled CALM1, profiling panel (AID 1111).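 Note: labelled calmodulin applied in Tris saline Tween buffer holding calcium plus EGTA and DTT.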 As to conditions: Cy5-CALM1 binding fluorescence, higher = more signal.
Assay [15] has the same target. The assay is described as follows: small molecules binding Ca-loaded calmodulin-1 – biochemical, small-molecule microarray, Cy5-labelled CALM1, plus calcium, artefact control for SMM control-protein annotation, profiling panel (AID 1112).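 Note: score merges spot fluorescence with signal to noise from triplicate slides.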 As to conditions: Cy5-CALM1 binding fluorescence, higher = more signal.
A short description of assay [16]: probe aWnt5a binding to arrayed compounds – biochemical, biotinylated probe, 635/667 nm fluorescence, primary screen (AID 1113).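 Note: score merges 667 nm fluorescence intensity with signal-to-noise per printed feature.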 The note with it: small-molecule microarray, higher = more signal.
Assay [17] in a line: probe aShh binding to arrayed compounds – biochemical, biotinylated probe, 635/667 nm fluorescence, primary screen (AID 1114).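 Note: probe is biotin-labelled aShh protein from a stem cell growth factor screen; measures binding of labelled protein to compounds printed on the slide; score merges feature fluorescence at 667 nm with signal-to-noise.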 The note with it: small-molecule microarray, higher = more signal.
A short description of assay [18]: probe aNog binding to arrayed compounds – biochemical, biotinylated probe, 635/667 nm fluorescence, primary screen (AID 1115).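 Note: probe is biotinylated aNog protein used at 0.15 µg/mL for 1 h at 4 C; z-score combines 667 nm fluorescence of each spot with its signal to noise.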 As to conditions: small-molecule microarray, higher = more signal.
Assay [19] concerns the target Torsin-1A-interacting protein 1 (Homo sapiens) (UniProt Q5JTV8). The assay is described as follows: compound microarray binding of lysate hLAP1 – cell lysate, small-molecule microarray, COS7 lysate, 635/667 nm fluorescence, primary screen (AID 1116). As to conditions: 635 nm fluorescence, higher = more signal.
For assay [20], the target named is Alpha-bungarotoxin (Bungarus multicinctus) (UniProt P60615). As to the kind of experiment: compounds binding labelled alpha-BTX control protein – biochemical, small-molecule microarray, Alexa647 label, 635/667 nm fluorescence, artefact control for SMM control protein annotation, profiling panel (AID 1117). The note with it: alpha-BTX-A647 binding fluorescence, higher = more signal.
Sequence of Alpha-bungarotoxin (Bungarus multicinctus) (P60615 whole entry, looked up): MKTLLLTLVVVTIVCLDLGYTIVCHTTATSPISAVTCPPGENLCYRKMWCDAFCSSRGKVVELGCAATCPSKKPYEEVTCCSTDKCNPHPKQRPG

Activity calls are given as the source filed them.

Sequence of Epidermal growth factor receptor (Homo sapiens) (P00533 whole entry, looked up): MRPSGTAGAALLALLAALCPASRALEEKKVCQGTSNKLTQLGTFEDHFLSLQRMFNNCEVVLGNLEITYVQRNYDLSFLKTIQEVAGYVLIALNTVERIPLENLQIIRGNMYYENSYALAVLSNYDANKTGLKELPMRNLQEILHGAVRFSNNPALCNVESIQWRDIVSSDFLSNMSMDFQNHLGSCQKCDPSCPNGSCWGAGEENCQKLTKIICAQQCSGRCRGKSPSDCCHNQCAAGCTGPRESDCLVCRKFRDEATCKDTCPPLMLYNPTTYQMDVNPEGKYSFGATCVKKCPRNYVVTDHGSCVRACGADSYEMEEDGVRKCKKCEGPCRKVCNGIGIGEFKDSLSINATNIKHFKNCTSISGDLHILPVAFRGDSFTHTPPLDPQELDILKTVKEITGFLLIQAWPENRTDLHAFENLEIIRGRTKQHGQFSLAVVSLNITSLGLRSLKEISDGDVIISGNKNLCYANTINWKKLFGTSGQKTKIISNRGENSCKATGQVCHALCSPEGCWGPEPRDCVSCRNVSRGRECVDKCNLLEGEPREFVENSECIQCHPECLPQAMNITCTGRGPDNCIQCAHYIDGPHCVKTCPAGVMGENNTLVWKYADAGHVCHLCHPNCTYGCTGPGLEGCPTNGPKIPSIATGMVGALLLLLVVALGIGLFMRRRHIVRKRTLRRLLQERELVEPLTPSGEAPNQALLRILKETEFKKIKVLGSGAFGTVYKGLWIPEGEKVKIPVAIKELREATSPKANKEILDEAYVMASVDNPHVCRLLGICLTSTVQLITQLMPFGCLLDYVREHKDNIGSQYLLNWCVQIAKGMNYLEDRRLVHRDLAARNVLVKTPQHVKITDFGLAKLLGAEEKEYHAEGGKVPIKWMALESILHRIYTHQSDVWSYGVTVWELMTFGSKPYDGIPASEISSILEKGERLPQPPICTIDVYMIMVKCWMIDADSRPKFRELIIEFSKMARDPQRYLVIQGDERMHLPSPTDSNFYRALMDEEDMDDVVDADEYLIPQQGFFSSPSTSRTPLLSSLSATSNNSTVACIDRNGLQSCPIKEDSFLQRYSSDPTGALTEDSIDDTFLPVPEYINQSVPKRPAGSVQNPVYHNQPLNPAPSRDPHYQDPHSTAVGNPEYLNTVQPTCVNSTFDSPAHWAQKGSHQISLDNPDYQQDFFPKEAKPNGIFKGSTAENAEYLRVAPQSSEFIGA
Sequence of Torsin-1A-interacting protein 1 (Homo sapiens) (Q5JTV8 whole entry, looked up): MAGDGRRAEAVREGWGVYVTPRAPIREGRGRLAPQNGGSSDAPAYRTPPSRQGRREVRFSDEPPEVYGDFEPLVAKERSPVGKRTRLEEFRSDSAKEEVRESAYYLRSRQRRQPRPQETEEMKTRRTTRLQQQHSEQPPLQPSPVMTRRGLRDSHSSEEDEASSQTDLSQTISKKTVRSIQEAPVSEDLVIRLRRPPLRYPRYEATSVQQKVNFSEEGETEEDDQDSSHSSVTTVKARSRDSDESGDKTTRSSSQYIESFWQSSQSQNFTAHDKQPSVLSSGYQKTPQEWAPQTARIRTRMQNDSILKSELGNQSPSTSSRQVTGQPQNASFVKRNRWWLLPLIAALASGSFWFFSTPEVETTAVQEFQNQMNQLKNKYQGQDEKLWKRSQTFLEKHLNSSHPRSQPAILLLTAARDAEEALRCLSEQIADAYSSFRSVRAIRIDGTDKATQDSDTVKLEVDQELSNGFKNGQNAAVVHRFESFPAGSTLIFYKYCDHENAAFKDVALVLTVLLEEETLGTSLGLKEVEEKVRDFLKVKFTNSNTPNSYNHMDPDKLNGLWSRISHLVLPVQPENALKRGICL
Sequence of Dickkopf-related protein 1 (Homo sapiens) (O94907 whole entry, looked up): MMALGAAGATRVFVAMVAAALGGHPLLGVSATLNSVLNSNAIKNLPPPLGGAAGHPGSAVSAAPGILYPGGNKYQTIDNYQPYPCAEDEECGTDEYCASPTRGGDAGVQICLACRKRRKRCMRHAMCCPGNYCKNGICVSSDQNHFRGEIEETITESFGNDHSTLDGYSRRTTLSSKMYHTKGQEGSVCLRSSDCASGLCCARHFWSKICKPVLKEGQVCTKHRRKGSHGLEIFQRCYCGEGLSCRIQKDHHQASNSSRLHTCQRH

Regarding `COC(=O)c1c(CC[C@@H](CO)NC(=O)N[C@H](Cn2cc(C3(O)CCCCC3)nn2)C(C)C)oc(C(C)=O)c1C(=O)OC`, the composite z-score in assay [1] was 0.997; in assay [2], -0.0398; in [3], -0.446; in assay [5] it was 1.07; in [6] it was 0.859; in assay [7], 0.557. Further, the composite z-score in assay [8] turned out to be 1.1; in assay [9], 0.788; in assay [10], 0.368; in assay [11], 1.01; in assay [13], 0.724; in assay [14] it was 0.169. Moreover, the composite z-score was -0.715 in [15]; 0.002 in assay [16]; 0.151 in [17]; 0.141 in [18]; 0.748 in [19]; 1.65 in [20]. Moreover, the z-score in [4] is -1.66 (inactive); in assay [12], -0.415.
For the compound `O=C1O[C@H](c2ccccc2)[C@H](c2ccccc2)N2[C@H]1[C@@H](C(=O)Nc1nc3ccccc3s1)[C@]1(C(=O)Nc3ccc(C#CCCO)cc31)[C@H]2c1ccc(O)cc1`, the composite z-score came out at 0.915 in [1]; 0.39 in [2]; 0.673 in [3]; 0.929 in assay [5]; 0.88 in [6]; 0.591 in assay [7]. Moreover, the composite z-score in [8] stood at 0.763; in assay [9], 0.198; in [10] it was 0.635; in [11], 1.4; in assay [13], 0.691; in assay [14], 0.628. The composite z-score in [15] was -0.0808; in assay [16] it was -0.0519; in assay [17] it was -0.0035; in [18] it was -0.28; in [19], 0.799; in [20], 0.369. Moreover, the z-score was -0.285 (inactive) in assay [4] and -0.829 in assay [12].
`Cc1ccc(S[C@]2(C(=O)O)CC(=O)N(Cc3ccccc3Cl)[C@@H]2c2ccc(CO)cc2I)cc1`: the composite z-score is 0.534 in [1]; 1.47 in [2]; -0.217 in assay [3]; -0.054 in assay [5]; 0.202 in assay [6]; 0.0365 in [7]. The composite z-score in assay [8] is 0.653; in [9], 1.18; in assay [10], 0.164; in assay [11], -0.455; in assay [13] it was 0.0515; in assay [14] it was -0.326. In addition, the composite z-score is -0.952 in [15]; -0.483 in assay [16]; 0.209 in assay [17]; -1.13 in assay [18]; -0.421 in [19]; -0.338 in assay [20]. Besides, the figures for the z-score in assay [4] and in [12] were -0.565 (inactive) and -1.77, respectively.
In the case of `CO[C@H]1O[C@H](CO)[C@@H](OC(=O)Nc2ccc3c(c2)OCO3)[C@H](OC(=O)c2cc3ccccc3[nH]2)[C@H]1OC(=O)c1cc2ccccc2[nH]1`, the composite z-score in assay [1] was 0.787; in assay [2] it was -0.0268; in [3], -0.161; in assay [5], 0.247; in assay [6] it was -0.0406; in assay [7], -0.194. Further, the composite z-score in assay [8] is 0.238; in assay [9], 0.283; in assay [10] it was 1.46; in assay [11] it was -0.343; in [13], 0.117; in assay [14], -0.418. In addition, the composite z-score in [15] is -0.83; in assay [16] it was -0.168; in assay [17], -0.0709; in [18] it was -0.315; in [19], 0.0724; in assay [20] it was 0.279. For the same compound, the z-score in [4] is -1.87 (inactive); in assay [12] it was -1.99.
In the case of `C=C(C)[C@@H]1CC=C(C(O)C2C=CC3C(=O)N(c4ccccc4)C(=O)C3N2Nc2ccccc2F)CC1` (stereo not given in full), the composite z-score in [1] was found to be 1.15; in assay [2] it was 0.671; in assay [3], 0.972; in [5] it was 1.08; in assay [6] it was 1.3; in assay [7], 0.662. Besides, the composite z-score in [8] was 1.42; in [9], -0.112; in assay [10] it was 0.725; in [11], 1.46; in [13] it was 0.341; in assay [14] it was 1.41. Besides, the composite z-score in [15] is 0.797; in [16], 0.0003; in assay [17], -0.0858; in assay [18] it was 1.4; in [19], 1.04; in assay [20], 1.19. Moreover, the z-score was 0.869 (inactive) in [4] and -0.0769 in [12].
On to `O=C1NC(=O)C2C1C=CC(C(O)c1cccc3ccccc13)N2Nc1ccc(Cl)cc1Cl` (stereo not given), for which the composite z-score in assay [1] is 0.477; in assay [2], 0.911; in assay [3], 1.16; in assay [5], 0.46; in assay [6], 0.267; in [7], -0.459. Further, the composite z-score in assay [8] is 0.0589; in assay [9] it was -1.03; in assay [10], 1.01; in assay [11], 1.38; in assay [13] it was -0.908; in assay [14] it was 1.49. Moreover, the composite z-score came to 0.973 in [15]; 0.0654 in assay [16]; 0.481 in assay [17]; 1.4 in assay [18]; 0.723 in assay [19]; 1.1 in assay [20]. For the same compound, the z-score in [4] was 1.02 (inactive); in assay [12], -0.445.
On to `CCCCO[C@H]1C[C@H]2C(I)=C[C@@H]1C(=O)[C@]21CO1`, for which the composite z-score in [1] was 1.08; in assay [2], -0.37; in assay [3], -0.529; in [5], 0.104; in [6], -0.487; in [7], 0.0707. Further, the composite z-score is 0.127 in [8]; 0.668 in assay [9]; 0.173 in [10]; -0.977 in [11]; 0.312 in assay [13]; -0.331 in assay [14]. In addition, the composite z-score is -0.502 in assay [15]; -0.0735 in assay [16]; -0.0866 in assay [17]; 0.0327 in assay [18]; -0.243 in [19]; -0.0708 in [20]. Also, the z-score in assay [4] was -0.26 (inactive); in assay [12] it was -2.7.
`O=C1O[C@H](c2ccccc2)[C@H](c2ccccc2)N2[C@H]1[C@@H](C(=O)N1CCN(c3ncccn3)CC1)[C@]1(C(=O)Nc3ccc(C#CC4(O)CCCCCC4)cc31)[C@H]2c1ccc(OCCO)cc1`: the composite z-score in assay [1] stood at 1.82; in assay [2], 0.695; in assay [3], 0.731; in assay [5], 1.45; in assay [6], 1.33; in [7] it was 1.38. For the same compound, the composite z-score amounted to 1.21 in assay [8]; 1.42 in assay [9]; 0.86 in [10]; 1.44 in [11]; 1.51 in [13]; 2.26 in assay [14]. Further, the composite z-score in assay [15] was 1.24; in [16], 0.793; in [17], 0.543; in assay [18] it was 2.34; in assay [19], 3.93; in assay [20], 2.81. The z-score in assay [4] is -0.604 (inactive); in [12] it was -1.58.

Values taken from PubChem BioAssay.
